# Source: PubChem BioAssay AID1259240 (Keith Lab, Institute of Cancer Science, University of …, 2017)
# Active and inactive are the calls of the source. Cut-off read from the data, not from the text of the source: active = fold change mostly below about -2 (no sharp cut-off); inactive = mostly above about -1.8.
# Assay: modulation of TERT promoter-driven luciferase – cell-based, luciferase reporter, human, primary screen (AID 1259240)
# Conditions: A2780 TERT promoter luciferase reporter, 16 h; at 20 µM, fold versus average of vehicle-only wells
Compound,fold change,outcome
Cc1ccc(N2CN=c3s/c(=C4\C(=O)Nc5ccccc54)c(=O)n3C2)cc1,-1.33 (inactive),–
CCOc1cc(C2CC(=O)Nc3cc4c(cc32)OCCO4)ccc1O (centres undefined),-1 (inactive),–
O=C(CCC(=O)NC1CCCC1)NNc1nc2ccccc2c2nc(-c3ccccc3)nn12,-1.47 (inactive),–
COc1ccccc1Nc1nc(N)nc(CN2CCN(C)CC2)n1,-3.68 (active),–
Cc1ccc2nc(NCc3ccc4c(c3)OCO4)c3nncn3c2c1,1.52 (inactive),–
CC1(C)CNC(=O)c2sc(NC(=O)CN3CCOCC3)nc2C1,-1.75 (inactive),–
CC1CCC(NS(=O)(=O)c2cccc3cccnc23)CC1 (centres undefined),-2.05 (active),–
Cc1cc(C(=O)O)ccc1-n1c(C)cc(C=C2C(=O)c3ccccc3C2=O)c1C,-2.23 (active),–
COc1cc(OC)c(NC(=O)Nc2cc3sccc3n2C)cc1Cl,1.13 (inactive),–
COc1cc2c(c(OC)c1)C(c1ccc(Br)cc1)CC(=O)N2 (centres undefined),1.09 (inactive),–
CCCCN1C(=O)C(O)(CC(=O)c2cccs2)c2ccccc21 (centres undefined),-1.63 (inactive),–
CCCCNC(=O)CCN1C(=O)c2ccccc2S1(=O)=O,-1.02 (inactive),–
COc1ccc(Nc2ncc(F)c(N3CCOCC3)n2)cc1,-3.37 (active),–
Fc1ccc(-c2nnc3ccc(N4CCOCC4)nn23)cc1,1.05 (inactive),–
COc1ccc2cc3c(N)nn(C(=O)CSc4ccncc4)c3nc2c1,-1.05 (inactive),–
Cc1nc(SCC(=O)Nc2cc(C)on2)c2c(=O)n(C)c(=O)n(C)c2n1,-1.1 (inactive),–
O=S(=O)(NCc1ccccn1)c1cccc2cccnc12,-1.29 (inactive),–
COc1cc(OC)c(-c2nc(-c3ccc(C)cc3)no2)cc1OC,1.55 (inactive),–
CC(=O)c1ccc2c(c1)c1cc(C(C)=O)ccc1n2C,-1.83 (inactive),–
Cc1ccc(Cn2ccc(NC(=O)c3noc(C(C)C)c3[N+](=O)[O-])n2)cc1,-2.42 (active),–

Compound,fold change,outcome
CC(C)C(NS(=O)(=O)c1ccc2c(c1)oc(=O)n2C)C(=O)N1CCN(c2ccccc2F)CC1 (centres undefined),1.1 (inactive),–
Cc1noc(C(=O)Nc2cccnc2Cl)c1Cl,1.48 (inactive),–
O=C(NC1CCCc2ccccc21)c1cccc(NC2=NC3CS(=O)(=O)CC3S2)c1 (centres undefined),1.36 (inactive),–
Cc1cccc2nc(COc3ccc(Cl)cc3)cn12,-4.52 (active),–
Cc1c(C(=O)N2CCOCC2)sc2nc3n(c(=O)c12)N=C(c1ccc(Cl)cc1)CS3,1.21 (inactive),–
CC(C)C(NS(=O)(=O)c1ccc2c(c1)oc(=O)n2C)C(=O)Nc1ccc(F)c(F)c1 (centres undefined),-1.83 (inactive),–
Cc1[nH]n(-c2nc3ccccc3[nH]2)c(=O)c1C=Nc1ccc(F)cc1,–,inactive
O=C(CSc1ncnc2ccccc12)N1CCCc2ccccc21,-1.11 (inactive),–
Cc1nc2cc(-c3ccccc3)nn2c(C)c1CCC(=O)O,-6.77 (active),–
Cn1cnc2c(sc3nc(N4CCOCC4)c4c(c32)CC(C)(C)OC4)c1=O,1.1 (inactive),–
COc1cc(/C=C2\SC(N3CCN(CCO)CC3)=NC2=O)ccc1O,1.07 (inactive),–
NC(=O)C1CCN(C(=O)CN2C(=O)COc3ccc(S(=O)(=O)N4CCCC4)cc32)CC1,1.05 (inactive),–
CC1=C(C(N)=O)C(c2ccc(O)cc2)n2nc(CCCO)nc2N1 (centres undefined),–,inactive
CCS(=O)(=O)Nc1cccc(C2=NN(S(C)(=O)=O)C(c3cccs3)C2)c1 (centres undefined),-1.32 (inactive),–
C=CCn1c(Oc2ccc(C(=O)OC)cc2)nc2c1c(=O)n(C)c(=O)n2C,-2.04 (active),–
CCCSc1nnc2c3ccccc3n(CC)c2n1,-1.73 (inactive),–
COc1ccc(/C=c2\sc3nc(-c4cc(OC)c(OC)c(OC)c4)nn3c2=O)c(OC)c1,-1.26 (inactive),–
Cc1sc2nc3ccc(N4CCCC4)nn3c(=O)c2c1C,-1.02 (inactive),–
CCc1ccc2nc(NC3=NCN(CCN4CCOCC4)CN3)nc(C)c2c1,-1.26 (inactive),–
